Experimental data taken from PubChem BioAssay (NCI).
Compounds without any hit were thinned out: in the full panel of roughly 83,000, 20% have a hit.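 Cell lines were cultured in 96-well plates, exposed to a single compound concentration, and assessed for percent growth 48 hours later.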 The source made the active and inactive calls. How the source made its calls: active means growth percent below 10; inactive means the rest.

Experiments:
Experiment in all cases: NCI-60 one-dose screen, 48 h (100 = growth as untreated, 0 = no growth, -100 = all killed)
NCI-H23 lung = settings: 10 µM unless noted
NCI-H226 lung = settings: 10 µM unless noted
NCI-H322M lung = settings: 10 µM unless noted
HOP-62 NSCLC = settings: 10 µM unless noted
NCI-H460 lung = settings: 10 µM unless noted
HOP-92 NSCLC = settings: 10 µM
NCI-H522 lung = settings: 10 µM unless noted
A549/ATCC NSCLC = settings: 10 µM unless noted
786-0 renal = settings: 10 µM unless noted
COLO 205 colon = settings: 10 µM unless noted
DU-145 prostate = settings: 10 µM unless noted
K-562 leukemia = settings: 10 µM unless noted
MALME-3M melanoma = settings: 10 µM unless noted
MDA-MB-231 breast = settings: 10 µM unless noted
RXF 393 renal = settings: 10 µM unless noted
SF-268 CNS = settings: 10 µM unless noted
SF-295 CNS = settings: 10 µM unless noted
SF-539 CNS = settings: 10 µM unless noted
UACC-257 melanoma = settings: 10 µM unless noted

Measured: growth

Cc1ccc(-n2cc(/C=N/NC(=O)c3ccncc3)c(-c3ccc(S(C)(=O)=O)cc3)n2)cc1
inactive: NCI-H23 lung 83% | NCI-H226 lung 101% | NCI-H322M lung 93.5% | HOP-62 NSCLC 88.7% | NCI-H460 lung 101% | HOP-92 NSCLC 97.5% | NCI-H522 lung 68.8% | A549/ATCC NSCLC 103% | 786-0 renal 90% | COLO 205 colon 104% | DU-145 prostate 97.3% | K-562 leukemia 32.3% | MALME-3M melanoma 68.7% | MDA-MB-231 breast 79.5% | RXF 393 renal 103% | SF-268 CNS 100% | SF-295 CNS 102% | SF-539 CNS 91.8% | UACC-257 melanoma 96.5%

CS(=O)(=O)c1ncc(-c2ccccc2)cn1
inactive: NCI-H23 lung 96% | NCI-H226 lung 101% | NCI-H322M lung 91.2% | HOP-62 NSCLC 100% | NCI-H460 lung 108% | HOP-92 NSCLC 104% | NCI-H522 lung 86.4% | A549/ATCC NSCLC 94.2% | 786-0 renal 109% | COLO 205 colon 108% | DU-145 prostate 104% | K-562 leukemia 93.3% | MALME-3M melanoma 104% | MDA-MB-231 breast 99.8% | RXF 393 renal 106% | SF-268 CNS 101% | SF-295 CNS 107% | SF-539 CNS 94.4% | UACC-257 melanoma 89.7%

O=C1[C@H]2Cc3c([nH]c4ccccc34)[C@@H](c3ccc(Cl)cc3)N2C(=O)CN1C1CCN(Cc2ccccc2)CC1
active: K-562 leukemia 9.91%
inactive: NCI-H23 lung 73.8% | NCI-H226 lung 49% | NCI-H322M lung 57.1% | HOP-62 NSCLC 74.8% | NCI-H460 lung 29.8% | HOP-92 NSCLC 42.5% | NCI-H522 lung 81.1% | A549/ATCC NSCLC 43.8% | 786-0 renal 64.3% | COLO 205 colon 50.6% | DU-145 prostate 55.2% | MALME-3M melanoma 72.9% | MDA-MB-231 breast 55.2% | RXF 393 renal 41% | SF-268 CNS 50% | SF-295 CNS 64.9% | SF-539 CNS 63.7% | UACC-257 melanoma 68%

Cc1ccc(-c2nnc(SCc3ccc(O)c4ncccc34)n2-c2ccccc2)cc1
active: NCI-H460 lung -15.8% | HOP-92 NSCLC -12.5% | NCI-H522 lung -5.09% | K-562 leukemia 6.04% | MALME-3M melanoma 3.77% | RXF 393 renal -0.61% | SF-295 CNS -10.3% | SF-539 CNS 5.11% | UACC-257 melanoma -7.27%
inactive: NCI-H23 lung 15.6% | NCI-H226 lung 24.4% | NCI-H322M lung 19.6% | HOP-62 NSCLC 10.6% | A549/ATCC NSCLC 11.3% | 786-0 renal 25% | COLO 205 colon 25.6% | DU-145 prostate 30.2% | MDA-MB-231 breast 23.6% | SF-268 CNS 14.8%

O=C(Cn1cc(-c2ccccc2)nn1)Nc1nc(-c2ccc(Cl)cc2)cs1
inactive: NCI-H23 lung 97.7% | NCI-H226 lung 106% | NCI-H322M lung 100% | HOP-62 NSCLC 108% | NCI-H460 lung 109% | HOP-92 NSCLC 130% | NCI-H522 lung 88.2% | A549/ATCC NSCLC 103% | 786-0 renal 88.6% | COLO 205 colon 117% | DU-145 prostate 108% | K-562 leukemia 98% | MALME-3M melanoma 90.4% | MDA-MB-231 breast 104% | RXF 393 renal 135% | SF-268 CNS 113% | SF-295 CNS 77.7% | SF-539 CNS 108% | UACC-257 melanoma 98.9%

O=C(NCCN1CCCC1)c1ccc(-c2nc3ccc4[nH]ncc4c3c3c2CCCC3)cc1
active: NCI-H23 lung -14.8% | NCI-H322M lung 3.73% | NCI-H460 lung -5.93% | HOP-92 NSCLC -15.4% | NCI-H522 lung -29.2% | A549/ATCC NSCLC 6.08% | 786-0 renal 6.43% | COLO 205 colon -14.8% | DU-145 prostate 6.08% | K-562 leukemia 0.479% | MALME-3M melanoma -2.3% | MDA-MB-231 breast -2.53% | SF-268 CNS -11.3% | SF-295 CNS 3.28% | SF-539 CNS -63.2%
inactive: NCI-H226 lung 13.6% | HOP-62 NSCLC 15.8% | UACC-257 melanoma 23.8%

N#Cc1cccc(CN2CCC3=C(C2)C(=O)N(Cc2ccc(Cl)cc2)C2=NCCN23)c1
active: COLO 205 colon -41% | SF-295 CNS 8.53%
inactive: NCI-H23 lung 30.8% | NCI-H226 lung 35% | NCI-H322M lung 50.8% | HOP-62 NSCLC 31.8% | NCI-H460 lung 15% | HOP-92 NSCLC 29% | NCI-H522 lung 23.1% | A549/ATCC NSCLC 27.2% | 786-0 renal 44.7% | DU-145 prostate 28.5% | K-562 leukemia 23.3% | MALME-3M melanoma 50.4% | MDA-MB-231 breast 31.7% | SF-268 CNS 36% | SF-539 CNS 41.7% | UACC-257 melanoma 10.7%

N#Cc1cccc(CN2CCc3ncn(Cc4ccc(Cl)cc4)c(=O)c3C2)c1
active: SF-295 CNS 8.57%
inactive: NCI-H23 lung 26.2% | NCI-H226 lung 30.4% | NCI-H322M lung 42.9% | HOP-62 NSCLC 31.2% | NCI-H460 lung 13.5% | HOP-92 NSCLC 30.3% | NCI-H522 lung 16.6% | A549/ATCC NSCLC 24.9% | 786-0 renal 42.8% | COLO 205 colon 11.7% | DU-145 prostate 26.9% | K-562 leukemia 24.2% | MALME-3M melanoma 41.5% | MDA-MB-231 breast 26.9% | RXF 393 renal 14.3% | SF-268 CNS 27.2% | SF-539 CNS 33.6% | UACC-257 melanoma 12.3%
